The source of these data is PubChem BioAssay (EPA / NIEHS).

Broadly, the AC50 is the concentration at which the activity in the assay is half-maximal.

Assay [1] in a line: Tanguay_ZF_120hpf_EYE_legacy: (Legacy) Oregon State University Tanguay Lab 120 Hour Post-fertilization zebrafish Assay for Eye Malformation (AID 2283636).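 Further: binary presence or absence of eye malformation scored by brightfield in 120 hpf larvae.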 The gist of the method: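 Binary brightfield scoring of eye defects at 120 hpf after static exposure from 6 hpf of single pronase-dechorionated wild-type embryos (28C, 0.64% DMSO). Non-mortality endpoints omitted where embryos died; fit vs DMSO.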

Assay [2] in a line: Tanguay_ZF_120hpf_SNOU_legacy: (Legacy) Oregon State University Tanguay Lab 120 Hour Post-fertilization zebrafish Assay for Snout Malformation (AID 2283637). Put shortly: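 Binary snout-malformation call at 120 hpf in wild-type 5D embryos, chorion removed by pronase, under static exposure from 6 hpf at 28C (0.64% DMSO). Embryos dying by 24 or 120 hpf excluded.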
The nature of assay [3]: Tanguay_ZF_120hpf_JAW_legacy: (Legacy) Oregon State University Tanguay Lab 120 Hour Post-fertilization zebrafish Assay for Jaw Malformation (AID 2283638).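 On AC50: active means more embryos with jaw malformation than DMSO controls.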 The gist of the method:
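Wild-type 5D embryos, chorion removed at 4 hpf, dosed singly from 6 hpf; 28C static, sealed, foil-covered, to 120 hpf. Endpoint: jaw defect yes/no (brightfield); mortality excludes scoring.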

Assay [4] in a line: Tanguay_ZF_120hpf_OTIC_legacy: (Legacy) Oregon State University Tanguay Lab 120 Hour Post-fertilization zebrafish Assay for Otic Vesicle Malformation (AID 2283639). The gist of the method: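 Binary scoring of otic vesicle defects at 120 hpf in zebrafish (Tropical 5D) held under static exposure at 28C, sealed and shaded, with final DMSO 0.64%. Embryos dying by 24 or 120 hpf excluded; fitted positively against DMSO.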

The nature of assay [5]: Tanguay_ZF_120hpf_BRAI_legacy: (Legacy) Oregon State University Tanguay Lab 120 Hour Post-fertilization zebrafish Assay for Brain Malformation (AID 2283641). Put shortly:
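Static exposure of staged wild-type embryos until 120 hpf, kept at 28C with light excluded and final DMSO of 0.64% (vol/vol). Presence or absence of brain malformation was noted under brightfield; mortality precluded scoring.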

The nature of assay [6]: Tanguay_ZF_120hpf_SOMI_legacy: (Legacy) Oregon State University Tanguay Lab 120 Hour Post-fertilization zebrafish Assay for Somite Malformation (AID 2283647). Put shortly:
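Somitogenesis defects are recorded as binary calls in whole larvae at 120 hpf after continuous static chemical exposure starting at 6 hpf in dechorionated 5D embryos. DMSO serves as negative control and baseline.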

A short description of assay [7]: Tanguay_ZF_120hpf_PFIN_legacy: (Legacy) Oregon State University Tanguay Lab 120 Hour Post-fertilization zebrafish Assay for Pectoral Fin Malformation (AID 2283648).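 Further: each larva judged yes or no for fin defect by brightfield with dead larvae skipped.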 Put shortly: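 Pectoral fin malformation was recorded as a binary endpoint at 120 hpf in wild-type Tropical 5D larvae, which had been dechorionated and exposed statically from 6 hpf at 28C in 0.64% DMSO. Dead embryos were excluded.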

Assay [8] can be described thus: Tanguay_ZF_120hpf_CFIN_legacy: (Legacy) Oregon State University Tanguay Lab 120 Hour Post-fertilization zebrafish Assay for Caudal Fin Malformation (AID 2283649). The gist of the method:
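Single dechorionated 5D wild-type embryos are dosed at 6 hpf (final DMSO 0.64%) and held statically at 28C. Caudal fin malformation is recorded as present or absent at 120 hpf under brightfield, excluding dead embryos.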

A short description of assay [9]: Tanguay_ZF_120hpf_PIG_legacy: (Legacy) Oregon State University Tanguay Lab 120 Hour Post-fertilization zebrafish Assay for Pigmentation Malformation (AID 2283650). The gist of the method:
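Pigment malformation recorded as a binary call at 120 hpf in zebrafish (Tropical 5D) exposed singly from 6 hpf after pronase dechorionation. Static, sealed, 28C exposure, 0.64% DMSO; mortality excludes scoring; positive-direction fit against DMSO.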

Assay [10] is described as follows: Tanguay_ZF_120hpf_CIRC_legacy: (Legacy) Oregon State University Tanguay Lab 120 Hour Post-fertilization zebrafish Assay for Circulatory Malformation (AID 2283651). Put shortly:
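Binary circulatory malformation call at 120 hpf by brightfield imaging of zebrafish larvae; chorion removed at 4 hpf, static exposure from 6 hpf in sealed dark plates at 28C, final DMSO 0.64%; non-mortality endpoints skipped if embryo died.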

Assay [11] can be described thus: Tanguay_ZF_120hpf_SWIM_legacy: (Legacy) Oregon State University Tanguay Lab 120 Hour Post-fertilization zebrafish Assay for Swim Bladder Malformation (AID 2283654).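 Further: swim bladder malformation in each larva scored yes or no under brightfield.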 The gist of the method:
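Scoring is binary for swim bladder defects at 120 hpf, by brightfield inspection of zebrafish larvae. Embryos were exposed singly from 6 hpf after pronase dechorionation, at 28C with 0.64% DMSO; mortality excluded scoring.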

Assay [12] can be described thus: Tanguay_ZF_120hpf_TRUN_legacy: (Legacy) Oregon State University Tanguay Lab 120 Hour Post-fertilization zebrafish Assay for Truncated Body (AID 2283655). The gist of the method:
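Single dechorionated zebrafish embryos received test chemical from 6 hpf in 0.64% DMSO, kept at 28C. At 120 hpf, brightfield inspection noted any truncated body.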

Assay [13] in a line: Tanguay_ZF_120hpf_NC_legacy: (Legacy) Oregon State University Tanguay Lab 120 Hour Post-fertilization zebrafish Assay for Notochord and Tail Malformation (AID 2283656). Put shortly: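 Binary scoring of notochord distortion by brightfield microscopy; embryos dying were not scored. Wild-type Tropical 5D embryos, chorion removed, exposed singly and statically from 6 to 120 hpf, 28C, sealed, 0.64% DMSO.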

The nature of assay [14]: Tanguay_ZF_120hpf_TR_legacy: (Legacy) Oregon State University Tanguay Lab 120 Hour Post-fertilization zebrafish Assay for Touch Response (AID 2283667). Put shortly: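 Binary touch-response endpoint in larvae at 120 hpf after static waterborne exposure from embryo stage (28°C, 0.64% DMSO vehicle, 5 uM trimethyltin chloride as positive control); embryos dead at 24 or 120 hpf excluded; fitted as gain versus DMSO.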

Assay [15] relates to Thyroperoxidase (TPO), gene 54314. As to the kind of experiment: CCTE_Simmons_AUR_rTPO: CCTE's Amplex UltraRed Assay for Thyroperoxidase (TPO) Inhibition, Simmons Lab (AID 2283662).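 Further: potency for loss of signal meaning inhibition of peroxidase activity.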 The gist of the method:
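Cell-free peroxidase activity assay using rat thyroid gland microsomes with excess H2O2 (300 uM) and 25 uM Amplex UltraRed. Compounds tested from 5 nM to 87.5 uM; fluorescence measured after 30 min at 37C, analysed relative to DMSO baseline.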

Assay [16] is described as follows: CCTE_Simmons_CellTiterGLO_HEK293T: Viability Assessment in CCTE's Assays for Thyroperoxidase (TPO) Inhibition, Simmons Lab (AID 2283665).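 Further: cells exposed to compound for 24 h before readout; actives reduce ATP signal below DMSO vehicle meaning cytotoxicity.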 The gist of the method: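 Luciferase-coupled ATP content after 24 h exposure gives viability; 8-point series from 5 nM to 87.5 uM final in 0.5% DMSO. Human HEK293T cells, 1% FBS medium, three biological replicates, dichlone positive control.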

Records with an inconclusive call do not appear. The source made the active and inactive calls. How the source made its calls: active means hit-call score of the fitted dose curve at least 0.9, where 1 is the maximum; inconclusive means response in the unintended direction; inactive means score below 0.9.

As for `COc1cc(C=O)cc2c1[C@H](COC(N)=O)[C@]1(OC(C)=O)ON2C[C@H]2[C@@H]1N2C(C)=O`, the compound was called inactive in assay [1], in assay [3], in [4], in [5], in [6] and in assay [7]. For the same compound, the compound was classed as inactive in assay [8], in assay [9], in [10], in assay [11], in assay [12] and in assay [13]. Further, the half-maximal activity concentration (AC50) in assay [2] was 21.6 µM (active).

For `CCCSC(=O)N(CCC)CCC`, the result in [1], in assay [2], in assay [3], in assay [4], in assay [5] and in assay [6] was inactive. Also, the call in assay [7], in assay [8], in assay [9], in assay [11], in assay [12] and in assay [13] was inactive.

For the compound `CC(O)CCO` (stereo not drawn), the compound was called inactive in [1], in [2], in assay [3], in assay [4], in [5] and in assay [6]. Further, the outcome in assay [7], in assay [8], in assay [9], in assay [11], in assay [12] and in assay [13] was inactive.

Turning to `Clc1ccccc1Cl`, the outcome in assay [1], in assay [2], in assay [3], in assay [4], in assay [5] and in assay [6] was inactive. The outcome in assay [7], in assay [8], in assay [9], in [11], in assay [12] and in assay [13] was inactive. In addition, the compound was classed as inactive in assay [14].

Take `CCCCCOC(=O)c1ccccc1C(=O)OCCCCC`: the call in assay [1], in [2], in assay [3], in assay [4], in assay [5] and in assay [6] was inactive. Also, the compound was classed as inactive in [7], in [9], in assay [10], in [11], in assay [12] and in assay [13]. Also, the call in assay [14] was inactive.

Take `CCC12COCN1COC2`: the result in [1], in assay [2], in [3], in assay [4], in assay [6] and in assay [7] was inactive. Moreover, the compound was called inactive in assay [8], in [9], in assay [10], in assay [12] and in [13].

Turning to `c1ccc(N=Nc2ccccc2)cc1`, the compound was called inactive in assay [1], in assay [2], in assay [3], in [4], in assay [5] and in assay [7]. The compound was called inactive in assay [8] and in [13].

Regarding `c1ccc(C2CO2)cc1` (stereo not drawn), the compound was called inactive in assay [1], in assay [2], in assay [3], in assay [4], in [5] and in [6]. Besides, the call in assay [7], in assay [8], in assay [9], in assay [11], in assay [12] and in assay [13] was inactive.

For `Oc1ccc2ccc3cccc4ccc1c2c34`, the AC50 in assay [1] is 44.9 µM (active); in assay [2], 44.2 µM (active); in [3], 46.8 µM (active); in assay [4], 11.2 µM (active); in [5], 46.1 µM (active); in [6], 18.4 µM (active). The AC50 in [7] is 12.2 µM (active); in assay [8], 12.4 µM (active); in assay [9] it was 44 µM (active); in assay [11], 48.3 µM (active); in assay [12] it was 46.5 µM (active); in assay [13] it was 11 µM (active). The AC50 in assay [15] is 10.9 µM (active); in assay [16] it was 10.8 µM (active); in assay [14] it was 44.1 µM (active).

Turning to `CN(C)c1ccc(C(=O)c2ccc(N(C)C)cc2)cc1`, the AC50 in [1] is 8.23 µM (active); in assay [2], 27.7 µM (active); in assay [3], 23.4 µM (active); in assay [4] it was 12.9 µM (active); in assay [5], 48.7 µM (active); in assay [6] it was 28.4 µM (active). Moreover, the AC50 was 17.2 µM (active) in assay [7]; 9.77 µM (active) in assay [10]; 30.1 µM (active) in assay [11]; 8.94 µM (active) in assay [15]; 43.8 µM (active) in assay [16]. For the same compound, the result in assay [8], in [12] and in assay [13] was inactive.
